Source: PubChem BioAssay (several laboratories)
Shown are actives, neighbours in structure and some others; about 0.51% of the full set was active somewhere.
E coli growth-1 – bacterial growth inhibition, counter-screen for AddAB inhibitors; E. coli V3065 growth, OD600 absorbance, 18 h; inhibition, % at 11.9 µM; 0.27% of 330,000 active; AID 449728;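 active = inhibition above the campaign's mean inhibition across all tested compounds plus 3 SD, cut at about 9.9% in these data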;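 also: uninfected addAB+ strain grown without phage in ampicillin broth; 0% = DMSO wells and 100% = ciprofloxacin 0.95 µg/ml wells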
phage Ecoli inh – E. coli growth loss with phage present. growth absorbance. inhibition, % at 11.9 µM. 0.26% of 360,000 active. AID 651602; in the data active = inhibition above about 11%
AddAB inh – less growth of phage-infected E. coli with AddAB. AID 435030. 0.29% of 330,000 active. E. coli expressing H. pylori AddAB, absorbance growth. inhibition, % at 11.9 µM; in the data active = inhibition above about 12%;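 also: 0% = vehicle wells of infected cells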
Tat export inh – E. coli Tat transport inhibition; E. coli MC4100 TorA-mCherry Tat export, fluorescence; inhibition, % at 10 µM; 0.036% of 340,000 active; AID 488895;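 active = mean replicate inhibition at least 50% and at least half of replicates individually reaching 50%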;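 also: exported cargo escapes ClpAP degradation while cytoplasmic cargo is degraded and loses fluorescence; 0% = median of neutral control wells and 100% = median of NaSCN control wells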
E coli growth-2 – blocks Escherichia coli growth; OD600, 23 h; active compounds read low; OD600 absorbance (no concentration beside the values); 0.21% of 330,000 active;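 active = OD600 absorbance below the run mean of sample wells minus 3.6 SD, in any replicate, cut at about 0.56 in these data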
* marks the source's active call; other numbers are inactive results; i = inactive; . = not tested or not shown.

SMILES	E coli growth-1	phage Ecoli inh	AddAB inh	Tat export inh	E coli growth-2
CC(C(=O)NC1C(=O)N2C(C(=O)O)=C(CSc3nnnn3C)CSC12)n1cc(Cl)cn1 (stereo unspecified)	1	5	-1	-3	0.5*
O=C(OC1C(Cc2ccccc2)NS(=O)(=O)C2CC3C=C[C@]12O3)c1ccc([N+](=O)[O-])cc1 (stereo partly specified)	.	.	.	.	0.69
Cc1cccc(N2C(=O)Cc3ccccc3C2=O)c1	0	0	0	-6	0.53*
CCc1ccc(Nc2n[n+](-c3ccccc3)c(-c3c(Cl)cccc3Cl)s2)cc1	8	4	8	13	0.47*
Oc1c(Cl)cc(CN2CCCCC2)c2cccnc12	11*	.	8	-1	.
COc1ccccc1CN1C(CC(C)=O)c2cc(C(F)(F)F)ccc2S1(=O)=O (stereo unspecified)	.	.	.	.	0.7
CCCCNC(=S)Nc1ccc(C(F)(F)F)cc1	11*	10	11	0	0.56
O=C(NCc1ccco1)C1CCN(S(=O)(=O)c2ccccc2C(F)(F)F)CC1	-1	1	-2	3	0.69
O=C(C(=C([O-])c1ccccc1)[n+]1ccc2ccccc2c1)c1ccccc1	.	.	.	.	0.7
Clc1cc2cccnc2c2ncccc12	-5	-1	-4	-6	0.53*
CN1CC[C@]2(CCN3CCc4c(oc5ccccc45)C3C2)N(C)C1=O (stereo partly specified)	.	.	.	.	0.65
COc1ccc(CNc2ccc3c(c2)nc(C)n3C)cc1OC	13*	0	-2	-2	0.65
C=C1c2cccc(O)c2C(=O)C2C(=O)[C@]3(O)C(=O)C(C(N)=O)C(=O)C(N(C)C)C3C(O)C12 (stereo partly specified)	.	.	.	.	0.067*
COCCN=C1NC(c2ccc(Br)cc2)C(C(=O)OC)=C(C)N1Cc1ccccc1 (stereo unspecified)	.	.	.	.	0.65
FC(F)(F)c1cccc(NC(=S)Nc2ccc(Cl)c(Cl)c2)c1	0	6	1	-6	0.4*
O=C(NN=C/C(Br)=C/c1ccccc1)c1ccncc1	.	.	.	.	0.46*
O=C(NN=Cc1ccc([N+](=O)[O-])o1)C(O)c1ccccc1 (stereo unspecified)	.	.	.	.	0.44*
Oc1ccc(C=NNC(=S)Nc2cccnc2)cc1	.	.	.	.	0.67
COc1cc(C=CC(=O)OCC2OC(OC3(CO)OC(CO)C(O)C3O)C(O)C(O)C2O)ccc1O (stereo unspecified)	.	.	.	.	0.71
CC(C)CC(NC(=O)c1nc[nH]c1C(=O)NC(CCCCN)C(=O)OC(C)(C)C)C(=O)OC(C)(C)C (stereo unspecified)	.	.	.	.	0.67
CN(C)c1ccc(C=c2c3ccccc3n3c2cc(-c2ccccc2)[n+]3C)cc1	.	11*	.	i	.
O=C1c2ccccc2NC(c2ccc(-c3ccccc3F)o2)N1O (stereo unspecified)	12*	9	10	-9	0.65
CCOC(=O)C1C2COc3ccc(C)cc3C2N2C(=O)c3ccc(F)cc3NC(=O)[C@@]12C (stereo partly specified)	.	.	.	.	0.69
Cc1nnc(SCC2=C(C(=O)O)N3C(=O)C(NC(=O)COc4ccc(F)cc4)C3SC2)s1 (stereo unspecified)	-3	3	1	-2	0.55*
O=C(CSc1ccc(-c2ccccc2)nn1)c1ccccc1	-4	3	0	6	0.65
SMILES	E coli growth-1	phage Ecoli inh	AddAB inh	Tat export inh	E coli growth-2
O=C1C=C(c2cc3ccccc3s2)CC(c2ccc(F)cc2)C1 (stereo unspecified)	.	.	.	.	0.73
O=[N+]([O-])c1cc(C(F)(F)F)ccc1NCCNC(=S)Nc1ccc(Cl)cc1	10*	7	9	12	0.61
Cc1cc(O)c(Sc2ncn[nH]2)cc1NS(=O)(=O)c1ccc(Cl)cc1	-1	3	1	6	0.69
CCOc1ccc(N2CC(C(=O)NCCN3C(=O)S/C(=C\c4ccc(OC)cc4)C3=O)CC2=O)cc1 (stereo unspecified)	-1	1	1	-10	0.72
Cc1ccc(Cl)cc1NC(=O)CC(O)(C(F)(F)F)C(F)(F)F	11*	8	12	16	0.58
CN1CCN(C(=O)C2=CC(C3CCCCC3)CC(OCc3ccc(CO)cc3)O2)CC1 (stereo unspecified)	.	.	.	.	0.7
C=CCOc1cccc(C(=O)N2CCCC(CCC(=O)NCc3ccccc3F)C2)c1 (stereo unspecified)	-2	2	2	50*	0.67
CO[C@H]1C=CO[C@@]2(C)Oc3c(C)c(O)c4c(O)c(c5c(c4c3C2=O)NC2(CCN(CC(C)C)CC2)N=5)=NC(=O)C(C)=CC=C[C@H](C)[C@H](O)[C@@H](C)[C@@H](O)[C@@H](C)[C@H](OC(C)=O)[C@@H]1C	102*	.	100*	.	.
CN(C)c1ccc(/C=C/c2ccc3c4ccccc4ccc3[n+]2-c2ccccc2)cc1	.	17*	.	-335	0.24*
O=C(Nc1cccnc1)c1ccc(NS(=O)(=O)c2cccc([N+](=O)[O-])c2)cc1	0	1	-3	-2	0.31*
O=C1C2CCCN2C(c2ccc(F)c(F)c2)N1c1cccc(Cl)c1 (stereo unspecified)	1	0	2	-7	0.72
O=C(COc1ccc([N+](=O)[O-])cc1)Nc1cc(S(=O)(=O)N2CCCCC2)ccc1N1CCCCC1	-1	4	0	64*	0.72
CCCCCCCN(c1ccccc1)[C@@H]1C[C@H]2CCCC(=O)N3CC[C@@H](C1)[C@@H]23	.	4	.	51*	.
Cc1ccc(N(C)C)cc1	.	2	.	.	.
O=C(c1cc(O)c(O)c([N+](=O)[O-])c1)c1ccccc1F	-1	3	-1	57*	0.7
NC(=NOC(=O)c1ccc(Cl)cc1)c1ncc([N+](=O)[O-])s1	.	.	.	.	0.46*
O=C(NN=Cc1ccc(Oc2ccccc2)cc1)c1csnn1	.	.	.	.	0.65
O=[N+]([O-])c1ccc(NC(=S)NCCc2ccc(F)cc2)cc1	10	9	11	-14	0.46*
O=C(Nc1ccc(Cc2ccncc2)cc1)c1ccc([N+](=O)[O-])o1	13*	9	12	-4	0.58
CC1CN=C(N(C)C)N1CC1CCC(C(C)(C)C)CC1 (stereo unspecified)	.	.	.	.	0.64
Cc1cc(Nc2ccc(Cl)cc2)nc(NCc2ccccc2)n1	5	4	3	-9	0.41*
CS(=O)(=O)c1ccc(C(O)C(CO)NC(=O)C(Cl)Cl)cc1 (stereo unspecified)	.	.	.	.	0.38*
Brc1cc(Br)c2nc(-c3cccs3)ccc2c1	3	0	2	-8	0.76
CCCCNC(=O)O[C@@H]1C[C@H]2CCCC(=O)N3CC[C@@H](C1)[C@@H]23	-2	2	1	-8	.
COc1ccc(-c2sc3ccccc3c2-c2ccc(OCCN(C)C)cc2)cc1	-3	3	2	1	0.47*
CCN1C(=NCCc2ccccn2)NC(c2cccc(F)c2)C(C(=O)OC)=C1C (stereo unspecified)	.	.	.	.	0.68
CC(=O)Oc1ccc(C(=O)Cc2ccccn2)c(O)c1	-1	3	3	56*	0.65
